Laboratory results as given in PubChem BioAssay.
“And” between values parts separate entries of the source, which are not always exact repeats. Equal entries are not always repeated. For some of these results: Results with a measured potency or affinity are listed apart. The source made the active and inactive calls. Unless noted, how the calls were made is not given here.

Columns and labels:
[1] = polyglutamine-triggered caspase-3 activation inhibitors, cell-based (AID 1583); conditions: polyglutamine-induced caspase-3 activation, cell assay; stronger effect = higher value;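 tested at 10 µM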
[2] = suppressors of polyQ aggregation in yeast, 75Q-TubU reporter (AID 1593); conditions: Yeast 75Q polyglutamine aggregation reporter
[3] = rescue of polyQ-huntingtin neuronal dysfunction in worms, whole organism, C. elegans mechanosensory neurons, N-terminal huntingtin (AID 1599); conditions: touch response, stronger effect = higher value
[4] = inhibitors of mitochondrial cytochrome c release, biochemical, purified mitochondria (AID 1603); conditions: stronger effect = lower value;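 further: mouse liver mitochondria challenged with calcium chloride; signal normalized to the plate average as 100%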
[5] = inhibitors of polyQ protein aggregation (AID 1604); conditions: polyglutamine-induced protein aggregation inhibition assay; stronger effect = higher value; tested at 2.5 µM
[6] = enhancers of glutamate uptake in motor neurons, MN-1 cell line (AID 1612); conditions: MN-1 motor neuron cells, stronger effect = higher value;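 further: tested at 1 µM final; 0% = mean of DMSO vehicle wells on each plate; positive means more glutamate uptake than control and negative means less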
[7] = suppressors of polyglutamine aggregation in yeast, 75Q-TubH (AID 1616); conditions: S. cerevisiae 75Q-TubH polyglutamine aggregation suppression; stronger effect = higher value
[8] = circadian clock period modulators, cell-based, LOPAC library, luminescence reporter (AID 2774); conditions: circadian reporter cells, at 7 µM, actives lie on both sides;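 further: values are relative to mean of DMSO wells on each plate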
[9] = test system: Hepatitis C virus NS3 helicase; assay: HCV NS3 helicase inhibitors, primary screen, biochemical, fluorescence polarization, LOPAC1280 library (AID 687035; in the data active means inhibition above about 37%); conditions: Purified HCV NS3 helicase, Cy5-dT15 ssDNA binding fluorescence polarization; stronger effect = higher value; concentration not given here
[10] = Cy5 fluorescence quenching or enhancement artefacts, artefact control for HCV NS3 helicase inhibitor project, biochemical, LOPAC1280 (AID 687037); conditions: Cy5-DNA-NS3h complex fluorescence interference counterscreen
[11] = Cy5 fluorescence interference with SSB-bound oligo, artefact control for HCV NS3 helicase inhibitor project, biochemical, NIH Clinical Collection, E. coli SSB (AID 743268)
[12] = test system: Hepatitis C virus NS3 helicase; assay: HCV NS3 helicase inhibitors, primary screen, biochemical, fluorescence polarization, NIH Clinical Collection (AID 743270); conditions: NS3 helicase binding to Cy5-dT15 DNA, stronger effect = higher value, concentration not given here
[13] = molecular target: Single-stranded DNA-binding protein (Escherichia coli (strain K12)) (UniProt P0AGE0); assay: E. coli SSB displacement from DNA, counter-screen for HCV NS3 helicase inhibitor project, biochemical, fluorescence polarization, NIH Clinical Collection (AID 743271; in the data active means inhibition above about 28%); conditions: stronger effect = higher value, concentration not given here
[14] = fluorescence interference in NS3h assay format, artefact control for HCV NS3 helicase inhibitor project, biochemical, NIH Clinical Collection (AID 743272); conditions: fluorescence interference counterscreen, stronger effect = lower value;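 further: HCV NS3 helicase with a Cy5 labelled single stranded DNA probe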
[15] = phospholipid biosynthesis inhibitors in animal cells, primary screen, cell-based, LOPAC library, screen 4 (AID 1347384); conditions: phospholipid biosynthesis inhibition screen, at 10 µM
[16] = HDN33 neuroblastoma growth inhibition, cell-based, chromothripsis tumors, cisplatin or BGB combos (AID 1671450; in the data active means inhibition above about 80%;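 further: cells exposed to compound for four days; 0% = vehicle DMSO and 100% = cell killing by high DMSO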); conditions: HDN33 neuroblastoma cells, stronger effect = higher value
[17] = HTB85 osteosarcoma cell growth inhibition, synergistic combos for chromothripsis tumors, BGB or cisplatin IC20 combos (AID 1671453; in the data active means inhibition above about 80%;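 further: cells exposed for 96 hours before readout; 0% = vehicle DMSO and 100% = high DMSO killing control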); conditions: HTB85 osteosarcoma cells, drug combinations, stronger effect = higher value
[18] = MDA-MB-436 breast carcinoma cell growth inhibition, synergistic combos for chromothripsis tumors, BGB or cisplatin combos (AID 1671458); conditions: MDA-MB-436 breast carcinoma growth inhibition, drug combinations, stronger effect = higher value;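 further: cells exposed for 96 hours; 0% = vehicle DMSO and 100% = killing by high DMSO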
[19] = growth inhibition of BT084 medulloblastoma cells, cell-based, ICGC_MB145, cisplatin and BGB IC40 combos (AID 1671461; in the data active means inhibition above about 80%;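 further: cells exposed to drugs for 96 hours; 0% = vehicle DMSO and 100% = high DMSO full killing control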); conditions: drug combinations, stronger effect = higher value
[20] = growth inhibition of RCMB18 medulloblastoma cells, cell-based, cisplatin and BGB IC40 combos (AID 1671462; in the data active means inhibition above about 80%;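 further: cells exposed to compound for four days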); conditions: stronger effect = higher value

COc1cc(Cc2cnc(N)nc2N)cc(OC)c1OC
inhibition [1]: -19.7%
score [2]: 1.11
rescue above control [3]: 11.6
cytochrome c release ratio [4]: 0.82
inhibition of aggregation [5]: 83.3%
glutamate uptake change [6]: -5.77%
aggregation suppression score [7]: 1.24
period change [8]: 0.055 h (inactive)
inhibition [9]: 1% (inactive)
fluorescence ratio (interference) [10]: 1 (inactive)
fluorescence ratio [11]: 0.97 (inactive)
inhibition [12]: -3.18% (inactive)
inhibition [13]: 0.29% (inactive)
fluorescence ratio [14]: 0.95 (inactive)
outcome [15]: inactive

CCn1cc(C(=O)O)c(=O)c2ccc(C)nc21
inhibition [1]: 1.35%
score [2]: 0.74
rescue above control [3]: -12.9
cytochrome c release ratio [4]: 0.84
inhibition of aggregation [5]: 54.5%
glutamate uptake change [6]: -15.5%
aggregation suppression score [7]: 0.277
fluorescence ratio [11]: 1.03 (inactive)
inhibition [12]: -0.45% (inactive)
inhibition [13]: -2.76% (inactive)
fluorescence ratio [14]: 0.97 (inactive)
outcome [15]: inactive
inhibition ([16]; BGB combo, at 5 µM): -4.41% and 16.2%
inhibition ([16]; at 0.5 µM): 3.94% (inactive) and 4.3% (inactive)
inhibition ([16]; cisplatin combo, at 5 µM): -15% and -2.27%
inhibition ([16]; measured here: with BGB IC20 combination, at 0.5 µM): -7.56% and 11.7%
inhibition ([16]; measured here: with cisplatin IC20 combination, at 0.5 µM): 7.18% and 9.4%
inhibition ([16]; single agent, at 5 µM): 11.6% and -22.5%
inhibition ([17]; at 0.5 µM): -2.77% (inactive) and -11% (inactive)
inhibition ([17]; measured here: with BGB IC20, at 0.5 µM): -12.2% and -35.2%
inhibition ([17]; measured here: with BGB IC20, at 5 µM): -14.2% and -15.8%
inhibition ([17]; measured here: with cisplatin IC20, at 0.5 µM): -1.63% and -0.143%
inhibition ([17]; measured here: with cisplatin IC20, at 5 µM): 17.1% and -0.249%
inhibition ([17]; single agent, at 5 µM): 22.3% and -3.38%
inhibition ([18]; at 0.5 µM): -9.6% (inactive) and -19.2% (inactive)
inhibition ([18]; measured here: BGB combination, at 0.5 µM): -10.5% and -16.3%
inhibition ([18]; measured here: BGB combination, at 5 µM): -0.497% and -4.71%
inhibition ([18]; measured here: cisplatin combination, at 0.5 µM): -19.6% and -33.6%
inhibition ([18]; measured here: cisplatin combination, at 5 µM): -0.491% and -16.4%
inhibition ([19]; at 0.5 µM): -9.05% (inactive) and -29.1% (inactive)
inhibition ([19]; cisplatin combination, at 0.5 µM): -8.44% and -23.5%
inhibition ([19]; cisplatin combination, at 5 µM): -55.2% and -59.3%
inhibition ([19]; measured here: BGB IC40 combination 0.05 uM, at 0.05 µM): 10.8% and -9.88%
inhibition ([19]; single agent, at 5 µM): -16.7% and -23%
inhibition ([20]; at 0.5 µM): 1.01% (inactive) and -9.08% (inactive)
inhibition ([20]; cisplatin combo, at 5 µM): 0.823% and 3.11%
inhibition ([20]; measured here: BGB IC40 combination, at 0.05 µM): 11.9% and -0.784%
inhibition ([20]; measured here: combination with cisplatin, at 0.5 µM): -11.3% and -2.66%
inhibition ([20]; single agent, at 5 µM): -12.4% and -29.6%

CN1C(=O)CC[C@H]1c1cccnc1
inhibition [1]: 25.7%
score [2]: 1.01
rescue above control [3]: -5.98
cytochrome c release ratio [4]: 0.78
inhibition of aggregation [5]: 72.2%
glutamate uptake change [6]: 11.3%
aggregation suppression score [7]: 1.36
period change [8]: 0.1 h (inactive)
inhibition [9]: -2% (inactive)
fluorescence ratio (interference) [10]: 1 (inactive)
fluorescence ratio [11]: 1.01 (inactive)
inhibition [12]: 5.15% (inactive)
inhibition [13]: 6.83% (inactive)
fluorescence ratio [14]: 0.91 (inactive)
outcome [15]: inactive

Oc1ccc(O)cc1
period change [8]: -0.06 h (inactive)
inhibition [9]: 0% (inactive)
fluorescence ratio (interference) [10]: 1.1 (inactive)
outcome [15]: inactive

COc1c2occc2cc2ccc(=O)oc12
inhibition [1]: 18.6%
score [2]: 0.85
rescue above control [3]: 6.17
cytochrome c release ratio [4]: 2.13
inhibition of aggregation [5]: 72.4%
glutamate uptake change [6]: -3.48%
aggregation suppression score [7]: 0.937
fluorescence ratio [11]: 0.98 (inactive)
inhibition [12]: -3.18% (inactive)
inhibition [13]: -5.05% (inactive)
fluorescence ratio [14]: 1.02 (inactive)

CN(C)C(=O)C(CCN1CCC(O)(c2ccc(Cl)cc2)CC1)(c1ccccc1)c1ccccc1
inhibition [1]: 18.5%
score [2]: 1.94
rescue above control [3]: 1.56
cytochrome c release ratio [4]: 0.99
inhibition of aggregation [5]: 7.94%
glutamate uptake change [6]: 44.5%
aggregation suppression score [7]: 1.13
period change [8]: -0.235 h (inactive)
inhibition [9]: -4% (inactive)
fluorescence ratio (interference) [10]: 1 (inactive)
fluorescence ratio [11]: 1.06 (inactive)
inhibition [12]: -6.82% (inactive)
inhibition [13]: -5.05% (inactive)
fluorescence ratio [14]: 1.01 (inactive)
outcome [15]: inactive

CNCCCN1c2ccccc2CCc2ccccc21
inhibition [1]: -34.3%
score [2]: 1.37
rescue above control [3]: -15.4
cytochrome c release ratio [4]: 1.05
inhibition of aggregation [5]: 7.32%
glutamate uptake change [6]: 12.7%
aggregation suppression score [7]: 1.18
period change [8]: -0.04 h (inactive)
inhibition [9]: -1% (inactive)
fluorescence ratio (interference) [10]: 1 (inactive)
fluorescence ratio [11]: 0.96 (inactive)
inhibition [12]: -2.27% (inactive)
inhibition [13]: -2% (inactive)
fluorescence ratio [14]: 1.02 (inactive)
outcome [15]: inactive

CN1[C@@H]2CC(OC(=O)[C@H](CO)c3ccccc3)C[C@H]1[C@@H]1O[C@@H]12 (stereo partly drawn)
fluorescence ratio [11]: 0.95 (inactive)
inhibition [12]: -1.98% (inactive)
inhibition [13]: 1.44% (inactive)
fluorescence ratio [14]: 0.9 (inactive)
